Data on 43 sequences can be found in paper PMC7819943, “Rice protein-binding microarrays: a tool to detect cis-acting elements near promoter regions in rice”.

Over roughly 39,000 sequences, “fluorescence intensity (a.u.)” has its median near 4,300; the highest 2% begin near 39,000. This is one part of a sample in which the highest values are shown more often than they occur.

The experiment addresses T1, OsSMF1 (Oryza sativa, UniProt Q6ZLB0 1-436).
T1 sequence: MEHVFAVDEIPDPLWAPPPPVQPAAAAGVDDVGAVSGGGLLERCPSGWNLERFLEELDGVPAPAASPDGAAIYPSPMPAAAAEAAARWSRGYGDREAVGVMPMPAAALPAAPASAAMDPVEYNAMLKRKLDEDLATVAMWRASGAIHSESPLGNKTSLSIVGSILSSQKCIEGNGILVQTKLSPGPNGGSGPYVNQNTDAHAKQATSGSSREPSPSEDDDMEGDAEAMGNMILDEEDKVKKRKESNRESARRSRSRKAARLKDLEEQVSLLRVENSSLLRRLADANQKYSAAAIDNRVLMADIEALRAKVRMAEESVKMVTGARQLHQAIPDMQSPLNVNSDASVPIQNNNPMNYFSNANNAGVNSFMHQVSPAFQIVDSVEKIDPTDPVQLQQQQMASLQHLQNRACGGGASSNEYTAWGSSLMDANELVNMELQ
Kind of experiment: protein-binding microarray (RPBM); PBS, 2% BSA, 51.3 ng/ul salmon testes DNA, 50 uM zinc acetate, 200 nM TF, 25 C, 1 h; high values mean tight binding. The conditions noted are these: protein: recombinant; tags: N-terminal polyhistidine and DsRed monomer fusion (pET32a); chain copies: 2; label: CyDye5-dUTP incorporated in the synthesized complementary strand; 3' TTTTT single-stranded linker to array surface; dsDNA, one strand shown. The method, boiled down:
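Polyhistidine-tagged DsRed fusions of transcription factors, joined at the N-terminus, were expressed in E. coli BL21-CodonPlus and isolated on Ni–NTA. They were incubated at 200 nM for 1 h at 25 °C on a custom Agilent array, double-stranded and BSA-blocked, in PBS with 2% BSA, salmon testes DNA and 50 µM zinc acetate. The binding signal is per-feature fluorescence intensity (arbitrary units) read on an Axon 4000B scanner after washing.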
“ACATACATATATATATATATATATACATACATATATATATCGGAGTCACCTAGTGCAG”: the binding signal is 3740 fluorescence intensity (a.u.). As for “CTATATTTTACTATAAGCTTAATCAAACTTCAAAATATTTCGGAGTCACCTAGTGCAG”, the figure is 14400 fluorescence intensity (a.u.). As for “CTTGTCTAGTCCAGGACAACTGGGATGATTGAGCACCAGTCGGAGTCACCTAGTGCAG”, the figure is 3170 fluorescence intensity (a.u.); as for “TGTTCTAACAATAGCATTTCTTGCATTTAACTATGTTCCTCGGAGTCACCTAGTGCAG”, 52900 fluorescence intensity (a.u.); as for “TACTCTGCCAATCTAAATTAATGATGTATGATATGGTCTCCGGAGTCACCTAGTGCAG”, 4340 fluorescence intensity (a.u.). “TCTCTCTCACTCTTCTCTTGCAGGCCTGCGTGGCATACTACGGAGTCACCTAGTGCAG”: the binding signal was 7430 fluorescence intensity (a.u.). As for “CATGGTGCGGGCCAGCTCAGCTGTGCACGTGGCATGCCACCGGAGTCACCTAGTGCAG”, the figure is 17200 fluorescence intensity (a.u.); as for “AAAACAAATATAGAGGAGACAGCTCATTTTATTTCCTTGACGGAGTCACCTAGTGCAG”, 3340 fluorescence intensity (a.u.); as for “GTAAACGCATGCCTTTTCGCAAATTTGTAAAACGAAACGACGGAGTCACCTAGTGCAG”, 31500 fluorescence intensity (a.u.). The value for “AAAATTTAATACGACGAATGTTCAAACGGTGCAAGCAAAACGGAGTCACCTAGTGCAG” was 45000 fluorescence intensity (a.u.); that for “CAAACCACAGTGTTCCACGTCATCATCAATTGACAGCCGTCGGAGTCACCTAGTGCAG” was 37800 fluorescence intensity (a.u.); that for “CTGCGCCATCCACGCCAAGCGCGTCACCATCATGCCCAAGCGGAGTCACCTAGTGCAG” was 6140 fluorescence intensity (a.u.). Turning to “CACGGCCTCACCTCCCAGCCCGCGAGCACCGGCGGACGGACGGAGTCACCTAGTGCAG”, the binding signal was 42400 fluorescence intensity (a.u.). The value for “GTGCCTGACAATCCTACAGGTGAAATCAACCCCTTTCATCCGGAGTCACCTAGTGCAG” was 40800 fluorescence intensity (a.u.). Consider “TTCATCCTATCACATCAAATATTTGGATACATACATGGAGCGGAGTCACCTAGTGCAG”, for which the binding signal was 45500 fluorescence intensity (a.u.). The value for “ACAGGCATAGAGGCTGCTGACACACACCATCCGATCTGTCCGGAGTCACCTAGTGCAG” was 4990 fluorescence intensity (a.u.). As for “ATCCACGAGGGCAAGCAAGCAAGCAAGCTCCACCTCTCTGCGGAGTCACCTAGTGCAG”, the figure is 3220 fluorescence intensity (a.u.); as for “GTATTGCTGCTGTGATGGAACAAGCTCAGCAGGGTGACATCGGAGTCACCTAGTGCAG”, 3290 fluorescence intensity (a.u.); as for “TCCAATCAGACGACTATTCCTATGTTTTACAATTCTCTATCGGAGTCACCTAGTGCAG”, 51200 fluorescence intensity (a.u.). As for “TCTGCCGCCGGCCGCGGCGAGGGATGGCATTGGCGTGGCGCGGAGTCACCTAGTGCAG”, the figure is 3550 fluorescence intensity (a.u.); as for “CATTTGTTTTATTTTAGCATTTGTCACTTACATGTGGGACCGGAGTCACCTAGTGCAG”, 3180 fluorescence intensity (a.u.).

As for “TATGACTAATCATGGACTAATTAGGCTCAAAAGATTCGTCCGGAGTCACCTAGTGCAG”, the binding signal was 33200 fluorescence intensity (a.u.). As for “ATATATACCTGCATACACTAGACTAGTATAATACCTGGCACGGAGTCACCTAGTGCAG”, the figure is 3530 fluorescence intensity (a.u.). In the case of “TCCTCCAGATGTTACAGTCTCCGAATTTCAGTGATGTCACCGGAGTCACCTAGTGCAG”, the binding signal is 11800 fluorescence intensity (a.u.).

Consider “ATCGTGTGACGACGTCTCGTCTCGTCTCCCTCTCCCGACCCGGAGTCACCTAGTGCAG”, for which the binding signal is 3260 fluorescence intensity (a.u.). In the case of “GCTGAGATATAGTTGCCACGTAAGCGCCACGTCAATGCTACGGAGTCACCTAGTGCAG”, the binding signal was 33000 fluorescence intensity (a.u.).

Turning to “AACACACTAGTAATACGAATCTGAATATGGTACTAGGATACGGAGTCACCTAGTGCAG”, the binding signal was 64200 fluorescence intensity (a.u.). As for “CGACCTGAGGTTGGCGGTCGGCATGACGTCACGGGTGGGACGGAGTCACCTAGTGCAG”, the figure is 24200 fluorescence intensity (a.u.); as for “TTGTTCCTTTACAGTTTACAGTCATCTCTATTGTAGTATTCGGAGTCACCTAGTGCAG”, 4220 fluorescence intensity (a.u.). As for “ACTGGCTTCAATTTATCTATAGCTAATCTAATAGCTAATTCGGAGTCACCTAGTGCAG”, the figure is 33900 fluorescence intensity (a.u.). As for “CGAGGTGAGGCGGAGGGGAGGCAGAGGGGTAGAGGAGGGTCGGAGTCACCTAGTGCAG”, the figure is 5260 fluorescence intensity (a.u.); as for “ACCCATATAATTAAGGTGCCAATGCTGCTAATACTCTCTCCGGAGTCACCTAGTGCAG”, 46100 fluorescence intensity (a.u.); as for “TCGACCCACCGTCTGCCACGTCAGCTTGCCGCCCACCAATCGGAGTCACCTAGTGCAG”, 28900 fluorescence intensity (a.u.). On to “TCAAATTGAAAGTTTCCAAAATTTTCAAATCTGGACTTGACGGAGTCACCTAGTGCAG”, for which the binding signal is 43500 fluorescence intensity (a.u.). The value for “ATCGTCGCGGGGCCGCCGACGGCGCGCGGTGTGGCCGACGCGGAGTCACCTAGTGCAG” was 6480 fluorescence intensity (a.u.); that for “GAGATCGAACATCGATGCAGCCCCGCGTCAGGTGCCAAGTCGGAGTCACCTAGTGCAG” was 3510 fluorescence intensity (a.u.); that for “ACATGGGCCGCAATCAGGTCACGTGGCTAGGCCTTGGGCCCGGAGTCACCTAGTGCAG” was 3230 fluorescence intensity (a.u.). The value for “GTGGAAAAGCCAAAGGCAAAGGCAAACCACGCGTCTCTCTCGGAGTCACCTAGTGCAG” was 17400 fluorescence intensity (a.u.). As for “AGGTACGTAAATTTTATATATTCCATATGAGCTCTAAATACGGAGTCACCTAGTGCAG”, the figure is 3580 fluorescence intensity (a.u.); as for “GGCGGCGGGTGGAGGGACGCCCGCTGAATCCGCCACCGGTCGGAGTCACCTAGTGCAG”, 3170 fluorescence intensity (a.u.); as for “ATGTATTTTATGACAACAGAGTAAACAATGTGATATACATCGGAGTCACCTAGTGCAG”, 3220 fluorescence intensity (a.u.). “GCTCGAATTGCCACGTAAGCGCCACGTCAATGCCACGTCACGGAGTCACCTAGTGCAG”: the binding signal was 65500 fluorescence intensity (a.u.). As for “AGCTGGCGGCTGGCGGGTGGTGGTGGTGGCTGGCGGCGGGCGGAGTCACCTAGTGCAG”, the figure is 4500 fluorescence intensity (a.u.).
